In PubChem BioAssay (EPA / NIEHS):
Values joined by “and” are separate entries in the source; they are usually repeats but may differ in a detail not shown here. Equal entries are not always repeated. Inconclusive results are not listed. A structure can be active in one record and inactive in another. Active and inactive are the calls of the source. How the source made its calls, unless noted: active means hit-call score of the fitted dose curve at least 0.9, where 1 is the maximum; inactive means score below 0.9.

Columns and labels:
[1] = read-out: Interleukin-1 alpha (IL1a), IL1A (gene 3552); experiment: BSK_LPS_IL1a: BioMAP Diversity Plus: LPS Assay for Interleukin-1 alpha (IL1a) Biomarker Activity (AID 2283080); conditions: primary human HUVEC with PBMC; actives raise or lower the signal
Outline: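 Human umbilical vein endothelial cells co-cultured with peripheral blood mononuclear cells were LPS-stimulated and exposed to test chemicals for 24 h. IL-1 alpha was quantified by ELISA, with bidirectional curve fitting against DMSO as the negative control and baseline.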

[2] = read-out: Monocyte Chemoattractant Protein-1 (MCP1), CCL2 (gene 6347); experiment: BSK_LPS_MCP1: BioMAP Diversity Plus: LPS Assay for Monocyte Chemoattractant Protein-1 (MCP1) Biomarker Activity (AID 2283081); conditions: primary human HUVEC with PBMC; actives raise or lower the signal;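 on AC50: secreted MCP-1 protein quantified by ELISA in culture supernatant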
Outline: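 HUVEC plus PBMC co-culture (human primary cells, LPS system) exposed to test chemical for 24 h; MCP-1 measured by ELISA. Bidirectional curve fitting against DMSO baseline; parallel SRB total-protein staining flags overt cytotoxicity.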

[3] = BSK_LPS_PGE2: BioMAP Diversity Plus: LPS Assay for Prostaglandin E2 (PGE2) Biomarker Activity (AID 2283082); conditions: primary human HUVEC with PBMC; actives raise or lower the signal;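 on AC50: secreted prostaglandin E2 measured by ELISA in LPS-stimulated co-culture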
Outline: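 HUVEC plus PBMC co-culture stimulated with LPS; secreted PGE2 quantified by ELISA 24 h after chemical dosing. Activity fitted bidirectionally against DMSO as negative control and baseline; parallel SRB total-protein staining served as cytotoxicity check.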

[4] = read-out: Macrophage colony-stimulating factor (MCSF), CSF1 (gene 1435); experiment: BSK_LPS_MCSF: BioMAP Diversity Plus: LPS Assay for Macrophage colony-stimulating factor (MCSF) Biomarker Activity (AID 2283083); conditions: primary human HUVEC with PBMC; actives raise or lower the signal
Outline: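 Human umbilical vein endothelial cells co-cultured with peripheral blood mononuclear cells were exposed to compound for 24 h. M-CSF levels were measured by ELISA, and bidirectional curve fitting used DMSO as the negative control and baseline.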

[5] = read-out: Tissue Factor, F3 (gene 2152); experiment: BSK_LPS_TissueFactor: BioMAP Diversity Plus: LPS Assay for Tissue Factor Biomarker Activity (AID 2283084); conditions: primary human HUVEC with PBMC; actives raise or lower the signal
Outline: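 Human umbilical vein endothelial cells co-cultured with peripheral blood mononuclear cells were dosed and stimulated with LPS. Cell-surface CD142 was quantified by ELISA at 24 h. Activity was fitted bidirectionally against DMSO baseline.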

[6] = read-out: Tumor necrosis factor (Homo sapiens) (UniProt P01375); experiment: BSK_LPS_TNFa: BioMAP Diversity Plus: LPS Assay for Tumour Necrosis Factor alpha (TNFa) Biomarker Activity (AID 2283085); conditions: primary human HUVEC with PBMC; actives raise or lower the signal
Outline: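 Human umbilical vein endothelial cells co-cultured with PBMC were exposed to test chemical and TNFa measured by ELISA 24 h after dosing. Bidirectional curve fitting was done relative to DMSO as negative control and baseline.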

[7] = read-out: Vascular cell adhesion molecule 1 (VCAM1), VCAM1 (gene 7412); experiment: BSK_LPS_VCAM1: BioMAP Diversity Plus: LPS Assay for Vascular cell adhesion molecule 1 (VCAM1) Biomarker Activity (AID 2283086); conditions: primary human HUVEC with PBMC; actives raise or lower the signal
Outline: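 Human umbilical vein endothelial cells co-cultured with peripheral blood mononuclear cells under LPS stimulation were exposed to test chemical for 24 h. VCAM-1 levels were then measured by ELISA, with bidirectional curve fitting relative to DMSO as negative control and baseline.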

[8] = read-out: CD38, CD38 (gene 952); experiment: BSK_SAg_CD38: BioMAP Diversity Plus: SAg Assay for CD38 Biomarker Activity (AID 2283087); conditions: primary human HUVEC with PBMC; actives raise or lower the signal
Outline: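 Fluorescence ELISA of cell-surface CD38 served as the read-out, with either increase or decrease fitted against DMSO controls. Cells were a human umbilical vein endothelium plus PBMC co-culture under SEB/TSST-1 stimulation, measured 24 h after dosing.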

[9] = read-out: CD40, CD40 (gene 958); experiment: BSK_SAg_CD40: BioMAP Diversity Plus: SAg Assay for CD40 Biomarker Activity (AID 2283088); conditions: primary human HUVEC with PBMC; actives raise or lower the signal
Outline: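 Human umbilical vein endothelial cells co-cultured with PBMC; CD40 levels measured by ELISA with fluorescence read-out 24 h after chemical dosing. Gain or loss of signal fitted bidirectionally against DMSO baseline.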

[10] = read-out: CD69, CD69 (gene 969); experiment: BSK_SAg_CD69: BioMAP Diversity Plus: SAg Assay for CD69 Biomarker Activity (AID 2283089); conditions: primary human HUVEC with PBMC; actives raise or lower the signal;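 on AC50: cell surface CD69 protein quantified by ELISA with fluorescence detection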
Outline: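 Primary human vascular co-culture (umbilical vein endothelium with peripheral blood mononuclear cells) exposed to test chemical for 24 h. CD69 levels quantified by fluorescence ELISA; DMSO served as negative control for bidirectional fitting.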

[11] = read-out: Monocyte Chemoattractant Protein-1 (MCP1), CCL2 (gene 6347); experiment: BSK_SAg_MCP1: BioMAP Diversity Plus: SAg Assay for Monocyte Chemoattractant Protein-1 (MCP1) Biomarker Activity (AID 2283090); conditions: primary human HUVEC with PBMC; actives raise or lower the signal
Outline: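 MCP-1 levels in the endothelial–PBMC SAg co-culture were quantified by ELISA at 24 h post-dosing; both increases and decreases versus DMSO scored. Cytotoxicity monitored by SRB total protein in parallel cultures.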

[12] = read-out: E-selectin (Homo sapiens) (UniProt P16581); experiment: BSK_SAg_Eselectin: BioMAP Diversity Plus: SAg Assay for Eselectin Biomarker Activity (AID 2283091); conditions: primary human HUVEC with PBMC; actives raise or lower the signal
Outline: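 HUVEC co-cultured with PBMC, compound dosed then read at 24 h; E-selectin measured by ELISA. Activity fitted bidirectionally against DMSO as negative control and baseline.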

[13] = read-out: Monokine induced gamma interferon (MIG), CXCL9 (gene 4283); experiment: BSK_SAg_MIG: BioMAP Diversity Plus: SAg Assay for Monokine induced gamma interferon (MIG) Biomarker Activity (AID 2283092); conditions: primary human HUVEC with PBMC; actives raise or lower the signal
Outline: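 Endothelial cells and PBMC were co-cultured, exposed to test chemicals, and sampled 24 h later. MIG was measured by ELISA, and responses were fitted in both directions relative to DMSO.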

[14] = BSK_SAg_PBMCCytotoxicity: PBMC Cytotoxicity Assessment in the BioMAP Diversity Plus: SAg Assay (AID 2283093); conditions: primary human HUVEC with PBMC;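 further: PBMC viability measured as Alamar Blue reduction fluorescence at 546/580 nm; fitted both ways against DMSO so a hit may be loss or gain of signal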;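 on AC50: PBMC superantigen activated with SEB plus TSST-1 one hour after compound addition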
Outline: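 Compound added to 75,000 PBMC/well for 1 h; SEB and TSST-1 then added at 20 ng/mL final each; 90 h incubation; Alamar Blue 6 h; read 546/580 nm ex/em. Activity fitted bidirectionally relative to DMSO baseline.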

[15] = read-out: Interleukin-8 (IL8), CXCL8 (gene 3576); experiment: BSK_SAg_IL8: BioMAP Diversity Plus: SAg Assay for Interleukin-8 (IL8) Biomarker Activity (AID 2283094); conditions: primary human HUVEC with PBMC; actives raise or lower the signal
Outline: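 Human umbilical vein endothelial cells co-cultured with peripheral blood mononuclear cells; IL-8 measured by ELISA 24 h after chemical dosing. Bidirectional concentration-response fitting used DMSO as negative control and activity baseline.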

[16] = BSK_SAg_Proliferation: Cell Proliferation Assessment in the BioMAP Diversity Plus: SAg Assay (AID 2283095); conditions: primary human HUVEC with PBMC;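 further: relative cell number as total protein by SRB absorbance in sub-confluent culture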
Outline: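 Human umbilical vein endothelial cells co-cultured with peripheral blood mononuclear cells; total protein measured by sulforhodamine B staining (0.1% SRB after 10% TCA fixation), absorbance at 560 nm, at 96 h. Bidirectional fit against DMSO baseline.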

[17] = BSK_SAg_SRB: Viability Assessment in the BioMAP Diversity Plus: SAg Assay (AID 2283096); conditions: primary human HUVEC with PBMC;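 further: cells read one day after compound addition; hits may be either gain or loss of signal compared with DMSO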
Outline: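 Total protein by sulforhodamine B staining, 24 h after dosing, in HUVEC–PBMC co-culture; DMSO-referenced bidirectional fitting.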

[18] = target: human CYP19A1, CYP19A1 (gene 1588) (UniProt P11511); experiment: NVS_ADME_hCYP19A1: NovaScreen (NVS) CYP450-related Enzyme Activity (ADME) Assay for human CYP19A1 (AID 2283098; active means hit-call score of the fitted dose curve at least 0.9, where 1 is the maximum)
Outline: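 Biochem, cell-free; recombinant enzyme + specific substrate; fluorescence intensity at 0.5 h post-dose; 10 uM duplicate primary, conc. series for actives; acetonitrile = negative control/baseline; positive and negative controls on every plate.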

Tumor necrosis factor (Homo sapiens), sequence (P01375 whole entry, looked up): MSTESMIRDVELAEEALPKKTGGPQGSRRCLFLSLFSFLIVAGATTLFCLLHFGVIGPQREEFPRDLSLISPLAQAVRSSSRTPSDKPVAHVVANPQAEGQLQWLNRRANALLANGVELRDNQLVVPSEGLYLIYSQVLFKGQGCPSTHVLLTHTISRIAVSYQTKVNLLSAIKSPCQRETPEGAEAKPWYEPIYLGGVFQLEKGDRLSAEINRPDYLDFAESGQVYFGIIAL
E-selectin (Homo sapiens), sequence (P16581 whole entry, looked up): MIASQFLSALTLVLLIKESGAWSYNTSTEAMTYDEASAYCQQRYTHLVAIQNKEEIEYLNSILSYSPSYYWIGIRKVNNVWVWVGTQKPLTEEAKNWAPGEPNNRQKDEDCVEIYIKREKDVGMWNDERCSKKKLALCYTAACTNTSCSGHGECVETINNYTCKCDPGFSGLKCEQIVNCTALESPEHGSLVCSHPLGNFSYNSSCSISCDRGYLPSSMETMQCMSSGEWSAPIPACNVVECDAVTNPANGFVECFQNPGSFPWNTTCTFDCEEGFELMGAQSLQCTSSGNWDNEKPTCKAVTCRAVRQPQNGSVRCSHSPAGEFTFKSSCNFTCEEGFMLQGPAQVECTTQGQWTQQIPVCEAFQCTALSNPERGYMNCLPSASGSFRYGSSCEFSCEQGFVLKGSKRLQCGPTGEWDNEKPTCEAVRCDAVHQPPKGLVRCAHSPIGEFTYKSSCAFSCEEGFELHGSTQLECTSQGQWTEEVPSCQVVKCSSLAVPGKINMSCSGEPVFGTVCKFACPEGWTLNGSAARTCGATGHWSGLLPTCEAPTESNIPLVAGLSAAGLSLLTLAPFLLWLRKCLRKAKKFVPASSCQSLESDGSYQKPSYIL
human CYP19A1, CYP19A1 (gene 1588), sequence (P11511 whole entry, looked up): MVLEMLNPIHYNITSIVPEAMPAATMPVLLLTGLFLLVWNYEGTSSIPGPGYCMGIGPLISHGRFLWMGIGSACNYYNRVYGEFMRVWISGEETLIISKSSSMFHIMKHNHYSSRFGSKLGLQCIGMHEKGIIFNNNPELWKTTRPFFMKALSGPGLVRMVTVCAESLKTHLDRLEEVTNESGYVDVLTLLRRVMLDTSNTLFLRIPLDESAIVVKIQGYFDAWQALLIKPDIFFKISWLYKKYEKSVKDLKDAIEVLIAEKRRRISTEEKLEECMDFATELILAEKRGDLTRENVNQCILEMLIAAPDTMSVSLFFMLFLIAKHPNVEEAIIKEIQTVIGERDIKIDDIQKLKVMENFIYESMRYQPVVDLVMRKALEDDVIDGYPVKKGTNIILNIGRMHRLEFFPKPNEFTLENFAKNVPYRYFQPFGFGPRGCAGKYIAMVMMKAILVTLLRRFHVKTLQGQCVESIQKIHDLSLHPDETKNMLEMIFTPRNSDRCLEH

SMILES: Cc1[nH]c(=O)n(C(C)(C)C)c(=O)c1Cl
- outcome [1]: inactive
- outcome [2]: inactive
- outcome [3]: inactive
- outcome [4]: inactive
- outcome [5]: inactive
- outcome [6]: inactive
- outcome [7]: inactive
- outcome [8]: inactive
- outcome [9]: inactive
- AC50 [10]: 3.68 µM (active)
- AC50 [11]: 5.42 µM (active)
- AC50 [12]: 20 µM (active)
- outcome [13]: inactive
- AC50 [14]: 9.4 µM (active)
- AC50 [15]: 9.86 µM (active)
- AC50 [16]: 16 µM (active)
- outcome [17]: inactive

SMILES: O=C(O)C(F)(F)C(F)(F)C(F)(F)C(F)(F)C(F)(F)C(F)(F)C(F)(F)F
- outcome [1]: inactive
- outcome [2]: inactive
- AC50 [3]: 35.5 µM (active) and 27.5 µM (active)
- outcome [3]: inactive
- outcome [4]: inactive
- outcome [5]: inactive
- AC50 [6]: 9.76 µM (active)
- outcome [6]: inactive
- outcome [7]: inactive
- outcome [8]: inactive
- outcome [9]: inactive
- outcome [10]: inactive
- outcome [11]: inactive
- outcome [12]: inactive
- outcome [13]: inactive
- outcome [14]: inactive
- AC50 [15]: 44.3 µM (active)
- outcome [15]: inactive
- outcome [16]: inactive
- outcome [17]: inactive
- outcome [18]: inactive

SMILES: [2H]C1([2H])[n+]2ccccc2-c2cccc[n+]2C1([2H])[2H]
- outcome [1]: inactive
- outcome [2]: inactive
- outcome [3]: inactive
- outcome [4]: inactive
- outcome [5]: inactive
- outcome [6]: inactive
- outcome [7]: inactive
- outcome [8]: inactive
- outcome [9]: inactive
- outcome [10]: inactive
- outcome [11]: inactive
- outcome [12]: inactive
- outcome [13]: inactive
- outcome [14]: inactive
- outcome [15]: inactive
- outcome [16]: inactive
- outcome [17]: inactive

SMILES: CCC(C)(NC(=O)c1cc(Cl)c(C)c(Cl)c1)C(=O)CCl (stereo not drawn)
- AC50 [1]: 15.9 µM (active)
- AC50 [2]: 12.2 µM (active)
- outcome [3]: inactive
- AC50 [4]: 13 µM (active)
- AC50 [5]: 5.21 µM (active)
- AC50 [6]: 12.3 µM (active)
- AC50 [7]: 8.9 µM (active)
- AC50 [8]: 6.39 µM (active)
- AC50 [9]: 7.22 µM (active)
- AC50 [10]: 14.3 µM (active)
- AC50 [11]: 10.3 µM (active)
- AC50 [12]: 7.45 µM (active)
- AC50 [13]: 10.5 µM (active)
- AC50 [14]: 20 µM (active)
- AC50 [15]: 5.75 µM (active)
- AC50 [16]: 1.92 µM (active)
- AC50 [17]: 23.6 µM (active)

SMILES: ClC1C(Cl)C(Cl)C(Cl)C(Cl)C1Cl (stereo not drawn)
- outcome [1]: inactive
- outcome [2]: inactive
- outcome [3]: inactive
- outcome [4]: inactive
- outcome [5]: inactive
- AC50 [6]: 13.3 µM (active)
- outcome [6]: inactive
- AC50 [7]: 31.3 µM (active)
- outcome [7]: inactive
- outcome [8]: inactive
- outcome [9]: inactive
- outcome [10]: inactive
- outcome [11]: inactive
- outcome [12]: inactive
- outcome [13]: inactive
- outcome [14]: inactive
- outcome [15]: inactive
- outcome [16]: inactive
- outcome [17]: inactive

SMILES: CCS(=O)(=O)c1cccnc1S(=O)(=O)NC(=O)Nc1nc(OC)cc(OC)n1
- outcome [1]: inactive
- outcome [2]: inactive
- AC50 [3]: 2.31 µM (active)
- outcome [4]: inactive
- outcome [5]: inactive
- AC50 [6]: 1.75 µM (active)
- outcome [7]: inactive
- outcome [8]: inactive
- outcome [9]: inactive
- outcome [10]: inactive
- outcome [11]: inactive
- outcome [12]: inactive
- outcome [13]: inactive
- outcome [14]: inactive
- outcome [15]: inactive
- outcome [16]: inactive
- outcome [17]: inactive
